In PubChem BioAssay (NCATS):
Inconclusive results are not listed. A call without a number means that no potency is given here. Active and inactive are the calls of the source. Calls come from the whole dose curve; as a rule, active = well fitted inhibition curve with a large enough effect; inconclusive = small, poorly fitted or top-dose-only effect; inactive = flat fitted curve, though single readings scatter.

Experiments:
Assay in all cases: qHTS profiling for inhibitors of Plasmodium falciparum proliferation (AID 504749); note: nearly all actives have a fitted effect of over 60% in size
Conditions in all cases: P. falciparum in erythrocytes, SYBR Green DNA, 72 h; series mostly up to 28.7 µM
AS120 = tested on: AS120
Outline: (§1)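 SYBR Green fluorescence of parasite DNA, read after lysis and overnight dark incubation, measured growth over 72 h in erythrocyte culture at 0.3% parasitemia and 2.5% hematocrit. Data normalised to DMSO and 0.29 uM artemisinin, with plate-drift correction.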

ATS189 = tested on: ATS189
Outline: as §1

ATS95 = tested on: ATS95
Outline: as §1

C2A = tested on: C2A
Outline: as §1

CP185 = tested on: CP185
Outline: as §1

CP191 = tested on: CP191
Outline: as §1

CP192 = tested on: CP192
Outline: as §1

CP194 = tested on: CP194
Outline: as §1

CP201 = tested on: CP201
Outline: as §1

CP203 = tested on: CP203
Outline: as §1

CP211 = tested on: CP211
Outline: as §1

CP215 = tested on: CP215
Outline: as §1

CP217 = tested on: CP217
Outline: as §1

CP237 = tested on: CP237
Outline: as §1

CP238 = tested on: CP238
Outline: as §1

CP247 = tested on: CP247
Outline: as §1

CP250 = tested on: CP250
Outline: as §1

CP252 = tested on: CP252
Outline: as §1

CP256 = tested on: CP256
Outline: as §1

CP260 = tested on: CP260
Outline: as §1
Potency is the fitted concentration of half-maximal effect.

Compound	Potency (AS120)	Potency (ATS189)	Potency (ATS95)	Potency (C2A)	Potency (CP185)	outcome (CP191)	outcome (CP192)	outcome (CP194)	outcome (CP201)	Potency (CP203)	outcome (CP211)	Potency (CP215)	outcome (CP217)	Potency (CP237)	Potency (CP238)	Potency (CP247)	Potency (CP250)	outcome (CP252)	outcome (CP256)	Potency (CP260)
CCCCCCCCCCCCCCCCC(C(=O)O)C(O)(CC(=O)O)C(=O)O (stereo unspecified)	inactive	inactive	inactive	inactive	inactive	inactive	inactive	inactive	inactive	inactive	inactive	inactive	inactive	inactive	inactive	11.2 µM (active)	inactive	inactive	inactive	inactive
O=C(O)Cc1cn(-c2ccccc2)nc1-c1ccc(Cl)cc1	inactive	inactive	inactive	inactive	inactive	inactive	inactive	inactive	inactive	inactive	inactive	inactive	inactive	inactive	inactive	inactive	inactive	inactive	inactive	inactive
CCCCCCCC(=O)OCC(COC(=O)CCCCCCC)OC(=O)CCCCCCC	inactive	inactive	inactive	inactive	inactive	inactive	inactive	inactive	inactive	inactive	inactive	inactive	inactive	inactive	inactive	inactive	inactive	inactive	inactive	inactive
CCc1nnc(NS(=O)(=O)c2ccc(N)cc2)s1	inactive	inactive	inactive	inactive	inactive	inactive	inactive	inactive	inactive	inactive	inactive	inactive	inactive	inactive	inactive	inactive	inactive	inactive	inactive	inactive
O=C(O)COC(=O)Cc1ccccc1Nc1c(Cl)cccc1Cl	inactive	inactive	inactive	inactive	inactive	inactive	inactive	inactive	inactive	inactive	inactive	inactive	inactive	inactive	inactive	inactive	inactive	inactive	inactive	inactive
O=C(Cn1ccnc1[N+](=O)[O-])NCCO	inactive	inactive	inactive	inactive	inactive	inactive	inactive	inactive	inactive	inactive	inactive	inactive	inactive	inactive	inactive	inactive	inactive	inactive	inactive	inactive
CCCCCCCCCCCCCCCCCCO	inactive	inactive	inactive	inactive	inactive	inactive	inactive	inactive	inactive	inactive	inactive	inactive	inactive	inactive	inactive	inactive	inactive	inactive	inactive	inactive
O=C(O)c1cc(=O)c2ccccc2o1	inactive	inactive	inactive	inactive	inactive	inactive	inactive	inactive	inactive	inactive	inactive	inactive	inactive	inactive	inactive	inactive	inactive	inactive	inactive	inactive
Cc1ccc(C(C)C)c(O)c1	inactive	inactive	inactive	inactive	inactive	inactive	inactive	inactive	inactive	inactive	inactive	inactive	inactive	inactive	inactive	inactive	inactive	inactive	inactive	inactive
NNC(=O)CP(=O)(c1ccccc1)c1ccccc1	inactive	inactive	inactive	inactive	inactive	inactive	inactive	inactive	inactive	inactive	inactive	inactive	inactive	inactive	inactive	inactive	inactive	inactive	inactive	inactive
O[C@@H]1CO[C@H]2[C@@H]1OC[C@@H]2O	inactive	inactive	inactive	inactive	inactive	inactive	inactive	inactive	inactive	inactive	inactive	inactive	inactive	inactive	inactive	inactive	inactive	inactive	inactive	inactive
Cc1c(Cn2ccnc2)c2ccccc2n1CCC(=O)O	inactive	inactive	inactive	inactive	inactive	inactive	inactive	inactive	inactive	inactive	inactive	inactive	inactive	inactive	inactive	inactive	inactive	inactive	inactive	inactive
C=CCNC(N)=S	inactive	inactive	inactive	inactive	inactive	inactive	inactive	inactive	inactive	inactive	inactive	inactive	inactive	inactive	inactive	inactive	inactive	inactive	inactive	inactive
c1ccc2[nH]ccc2c1	inactive	inactive	inactive	inactive	inactive	inactive	inactive	inactive	inactive	inactive	inactive	inactive	inactive	inactive	inactive	inactive	inactive	inactive	inactive	inactive
CC(=O)Nc1ccc(OCCOCCOc2ccc(NC(C)=O)cc2)cc1	inactive	inactive	inactive	inactive	inactive	inactive	inactive	inactive	inactive	inactive	inactive	inactive	inactive	inactive	inactive	–	inactive	inactive	inactive	inactive
CC(=O)N[C@@H](Cc1ccc(O)cc1)C(=O)O	inactive	inactive	inactive	inactive	inactive	inactive	inactive	inactive	inactive	inactive	inactive	inactive	inactive	inactive	inactive	inactive	inactive	inactive	–	inactive
Cc1ccc(S(=O)(=O)NC(=O)NC2CCCCC2)cc1	inactive	inactive	inactive	inactive	inactive	inactive	inactive	inactive	inactive	inactive	inactive	inactive	inactive	inactive	inactive	inactive	inactive	inactive	inactive	inactive
Cc1cc(NC(=O)C2=C(O)c3ccccc3S(=O)(=O)N2C)no1	inactive	inactive	inactive	inactive	inactive	inactive	inactive	inactive	inactive	inactive	inactive	inactive	inactive	inactive	inactive	–	inactive	inactive	inactive	inactive
COc1ccc(O)cc1	inactive	inactive	inactive	inactive	inactive	inactive	inactive	inactive	inactive	inactive	inactive	inactive	inactive	inactive	inactive	–	inactive	inactive	inactive	inactive
CC(C)(C)C(=O)OCOC(=O)[C@@H]1N2C(=O)[C@@H](NC(=O)[C@H](N)c3ccccc3)[C@H]2SC1(C)C	inactive	inactive	inactive	inactive	inactive	inactive	inactive	inactive	inactive	inactive	inactive	inactive	inactive	inactive	inactive	inactive	inactive	inactive	inactive	inactive
C[C@@H]1O[C@@H](OC[C@H]2O[C@@H](Oc3c(-c4ccc(O)c(O)c4)oc4cc(O)cc(O)c4c3=O)[C@H](O)[C@@H](O)[C@@H]2O)[C@H](O)[C@H](O)[C@H]1O	inactive	inactive	inactive	inactive	inactive	inactive	inactive	inactive	inactive	inactive	inactive	inactive	inactive	inactive	inactive	inactive	inactive	inactive	inactive	inactive
NC(N)=NCCN1CCCCCCC1	inactive	inactive	inactive	inactive	inactive	inactive	inactive	inactive	inactive	inactive	inactive	–	inactive	inactive	inactive	inactive	inactive	inactive	inactive	inactive
OC[C@@H](O)[C@@H](O)[C@H](O)[C@H](O)CO	inactive	inactive	inactive	inactive	inactive	inactive	inactive	inactive	inactive	inactive	inactive	inactive	inactive	inactive	inactive	inactive	inactive	inactive	inactive	inactive
O=C(c1ccccc1)C(O)c1ccccc1 (stereo unspecified)	inactive	inactive	inactive	inactive	inactive	inactive	inactive	inactive	inactive	inactive	inactive	inactive	inactive	inactive	inactive	–	–	inactive	inactive	inactive
O=c1[nH]c(=O)c2ccccc2o1	inactive	inactive	inactive	inactive	inactive	inactive	inactive	inactive	inactive	inactive	inactive	inactive	inactive	inactive	inactive	–	inactive	inactive	inactive	inactive
CN(C/C=C/C#CC(C)(C)C)Cc1cccc2ccccc12	inactive	inactive	inactive	inactive	inactive	inactive	inactive	inactive	inactive	inactive	inactive	inactive	inactive	–	inactive	inactive	inactive	inactive	inactive	inactive
CCCCCC(N)=O	inactive	inactive	inactive	inactive	inactive	inactive	inactive	inactive	inactive	inactive	inactive	inactive	inactive	inactive	inactive	inactive	inactive	inactive	inactive	inactive
Cc1cc(C)nc(NS(=O)(=O)c2ccc(N)cc2)n1	inactive	inactive	inactive	inactive	inactive	inactive	inactive	inactive	inactive	inactive	inactive	inactive	inactive	inactive	inactive	inactive	inactive	inactive	inactive	inactive
CCCOC(=O)c1ccc(N)cc1	inactive	inactive	inactive	inactive	inactive	inactive	inactive	inactive	inactive	inactive	inactive	inactive	inactive	inactive	inactive	inactive	inactive	inactive	inactive	inactive
